Source: PubChem BioAssay AID1159580 (chemical genetic matrix, 2015)
The whole screen tested about 5,500 compounds, of which about 2,000 (36%) were called active. About 18% were inconclusive and are not listed. No stated cut-off is given here; in the data, active means normalized growth mostly below about 0.91 (no sharp cut-off); inconclusive means no clear call, values can overlap the other calls; inactive means mostly above about 0.92. The list shows a part of the results.

Experiment: chemical genetic growth profiling, strain panel (AID 1159580);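 further: tested at 20 µM; growth read once vehicle control cultures reached saturation at 30 °C; 1 = growth at the plate median or of vehicle wells; lower values mean less growth of the strain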
Conditions: S. cerevisiae deletion strains, growth OD

Measured: normalized growth

COc1cc(N2C(=O)C=CC2=O)cc(OC)c1OC
active: locus YDL214C, strain PRR2, hits give low values 0.159 | locus YDR477W, strain SNF1, hits give low values 0.176 | locus YER123W, strain YCK3, hits give low values 0.289 | locus YER133W, strain GLC7, hits give low values 0.226 | locus YFR019W, strain FAB1, hits give low values 0.378 | locus YGR040W, strain KSS1, hits give low values 0.191 | locus YGR052W, strain FMP48, hits give low values 0.156 | locus YHR030C, strain SLT2, hits give low values 0.385 | locus YHR082C, strain KSP1, hits give low values 0.147 | locus YJL095W, strain BCK1, hits give low values 0.302 | locus YJL128C, strain PBS2, hits give low values 0.553 | locus YJR066W, strain TOR1, hits give low values 0.133 | locus YKL203C, strain TOR2, hits give low values 0.357 | locus YLR113W, strain HOG1, hits give low values 0.156 | locus YNL183C, strain NPR1, hits give low values 0.143 | locus YOR119C, strain RIO1, hits give low values 0.311 | locus YPL256C, strain CLN2, hits give low values 0.129
inactive: locus YAR019C, strain CDC15, hits give low values 0.924 | locus YBL105C, strain PKC1, hits give low values 0.958 | locus YBR135W, strain CKS1, hits give low values 0.95 | locus YBR136W, strain MEC1, hits give low values 0.935 | locus YBR160W, strain CDC28, hits give low values 0.958 | locus YDL017W, strain CDC7, hits give low values 0.975 | locus YDL028C, strain MPS1, hits give low values 0.958 | locus YDL108W, strain KIN28, hits give low values 0.952 | locus YDL132W, strain cdc53, hits give low values 0.94 | locus YDR052C, strain DBF4, hits give low values 0.959 | locus YDR054C, strain cdc34, hits give low values 0.947 | locus YDR226W, strain ADK1, hits give low values 0.928 | locus YFL009W, strain cdc4, hits give low values 0.968 | locus YFL029C, strain CAK1, hits give low values 0.915 | locus YFR003C, strain YPI1, hits give low values 0.989 | locus YFR028C, strain CDC14, hits give low values 0.928 | locus YGR092W, strain DBF2, hits give low values 0.967 | locus YHR079C, strain IRE1, hits give low values 0.955 | locus YIL147C, strain SLN1, hits give low values 0.982 | locus YJR016C, strain ILV3, hits give low values 0.973 | locus YKL048C, strain ELM1, hits give low values 0.947 | locus YKL193C, strain SDS22, hits give low values 0.939 | locus YMR001C, strain CDC5, hits give low values 0.928 | locus YMR205C, strain PFK2 (second series), hits give low values 0.941 | locus YMR277W, strain FCP1, hits give low values 0.926 | locus YNL006W, strain LST8, hits give low values 1 | locus YNL020C, strain ARK1, hits give low values 0.96 | locus YNL161W, strain CBK1, hits give low values 0.961 | locus YNL207W, strain RIO2, hits give low values 0.968 | locus YNL222W, strain SSU72, hits give low values 0.943 | locus YNL307C, strain MCK1 (second series), hits give low values 0.67 | locus YOL078W, strain AVO1, hits give low values 0.93 | locus YOR061W, strain CKA2, hits give low values 0.942 | locus YOR231W, strain MKK1, hits give low values 0.92 | locus YOR329C, strain SCD5, hits give low values 0.991 | locus YPL209C, strain IPL1, hits give low values 0.964 | locus YPR025C, strain CCL1, hits give low values 0.95 | locus YPR106W, strain ISR1, hits give low values 0.924 | strain NNK1, hits give low values 0.977 | strain TSCII, hits give low values 0.933
